# Screening results as filed in PubChem BioAssay.
# Hits are enriched below; roughly 19% of the tested compounds scored in any of these assays.
# TDP1 cell CPT: growth inhibition of DT40 Tdp1-/-;hTDP1 cells with camptothecin (screen for TDP1 inhibitors); chicken DT40 Tdp1-/-;hTDP1 cells + 20 nM CPT, ATP luminescence, 48 h; actives 12% (n = 420,000); AID 686979; Potency, µM (highest dose often 46.2 µM), without a hit: top-dose activity change, negative = growth inhibition, hits mostly inhibitors; also: potency is read from the fitted curve at half-maximal effect; nearly all actives have a fitted effect of over 55% in size
#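 Cell growth measured by CellTiter-Glo luminescence after a minimum 48 h, 37 C compound exposure with 20 nM CPT in Tdp1-knockout DT40 cells stably expressing hTDP1, seeded 400/well; qHTS titration format.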
# HT1080-NT tox: kills 2HG-producing HT-1080-NT fibrosarcoma cells. HT-1080-NT fibrosarcoma viability, CellTiter-Glo ATP luminescence, 48 h. Potency, µM (top dose mostly 46.1 µM), for inactives: at the top dose activity, negative = less viability, actives largely listed as cytotoxic. actives 1.6% (n = 360,000). AID 686970;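 also: NT is the 2HG producing partner of a matched IDH1 knockdown line; potency is read from the fitted curve at half-maximal effect; 0% = DMSO-treated cells and -100% = media-only wells without cells; nearly all actives have a fitted effect of over 55% in size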
#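 Luminescent CellTiter-Glo readout after 48 hours of compound exposure at 37 degrees C defined viability of HT-1080-NT cells. Activity was normalized to DMSO wells and cell-free media wells; concentration-response curves were fitted and assigned curve classes.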
# HT1080 IDH1KD tx: HT-1080 IDH1 knockdown cell toxicity (counter line); Potency, µM (highest dose often 46.1 µM), inactives show at the highest dose activity, negative = toxicity, hits mostly cytotoxic; actives 2% (n = 360,000); HT-1080 IDH1 knockdown viability, ATP luminescence, 48 h; AID 686971;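 also: potency is read from the fitted curve at half-maximal effect; 0% = DMSO wells and -100% = cell-free medium wells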
#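 Using the IDH1-knockdown HT-1080 line run in the same batch and compound series as the NT line, viability after 48 h at 37 °C was determined by CellTiter-Glo luminescence and expressed as % activity.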
# DT40 TDP1 no CPT: qHTS for Inhibitors of human tyrosyl-DNA phosphodiesterase 1 (TDP1): qHTS in cells in absence of CPT; DT40 Tdp1-/- hTDP1 cells, no CPT, ATP luminescence, 48 h; actives 15% (n = 420,000); Potency, µM (series often up to 46.2 µM), without a hit: at the highest dose activity change, negative = growth inhibition, actives largely listed as inhibitors; also: potency is read from the fitted curve at half-maximal effect; nearly all actives have a fitted effect of over 55% in size
#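 Stably hTDP1-transfected Tdp1-null chicken DT40 cells were treated with library compounds minus camptothecin and grown for at least 48 hr at 37 °C, after which cellular ATP was quantified by luminescence.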
# IL1B secr inh: blocks inflammasome-driven IL-1 beta release; THP-1 LPS/ATP IL-1B secretion, AlphaLISA, 16 h; hits give low values; actives 4.7% (n = 360,000); activity change, % at 57.5 µM; AID 743279; in the data active = activity change below about -50%; inconclusive = mostly about -30% to -49%
#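 THP-1 cells pretreated 1 hr with compounds (up to 57.5 uM final), then stimulated with LPS (250 ng/mL final) plus ATP (1.25 mM final); secreted IL-1B measured by AlphaLISA after 16 hr, decreased signal indicating inhibition.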
# * marks the source's active call; other numbers are inactive results; ? = inconclusive; . = not tested or not shown; ! = not confirmed by another sample; [ ] = remark or other dose. Unless noted, calls follow the shape of the dose curve; as a rule, active = well fitted curve in the direction sought with a large enough effect; inconclusive = small, poorly fitted or top-dose-only effect, or another doubt; inactive = no such curve, though single readings can be large; an effect the other way counts as inactive or inconclusive. Unless noted, % is scaled to controls: 0 for no effect and ±100 for the full control effect.
SMILES,TDP1 cell CPT,HT1080-NT tox,HT1080 IDH1KD tx,DT40 TDP1 no CPT,IL1B secr inh
S=C(S)N1CCNCC1,-13.6%,.,.,-16.5%,.
CCS(=O)(=O)NC(C)c1nnc2n1-c1ccc(Br)cc1C(c1ccccc1Cl)=NC2 (centres undefined),-8.0%,-1.4%,0.0%,-23.9%,38.5
CC(=NCc1ccc2c(c1)OCO2)c1c(O)n(C)c(=O)n(C)c1=O,?,2.51µM*,-25.6%,?,10.5
C[C@]12O[C@H](C[C@]1(O)CO)n1c3ccccc3c3c4c(c5c6ccccc6n2c5c31)CNC4=O,0.299µM*,.,.,0.376µM*,.
COc1ccc(CN2C(=O)NC(=O)/C(=C/c3ccc([N+](=O)[O-])s3)C2=O)cc1,10.3µM*,-20.3%,-3.7%,4.61µM*,10.2
CC(=O)OC1CC2C(C)(C)C(O)C=C[C@@]2(C)C2CC[C@]3(C)C(=CC(=O)OC3c3ccoc3)[C@]12C (some centres undefined),-2.7%,.,.,-27.4%,.
C[C@@H]1CCC2[C@@H](C)C(=O)O[C@@H]3OC4(C)CCC1[C@@]23OO4 (some centres undefined),4.11µM*,-3.9%,-0.5%,8.2µM*,0.5
CCN(CC)C(=O)c1ccc(NC(=O)Cn2nc(-c3ccc(C)cc3)c3ccccc3c2=O)cc1,3.4%,.,.,-19.6%,.
CCc1ccc(NC(=O)CN2CC(c3ccccc3)CC2=O)cc1 (centres undefined),-0.9%,0.9%,1.1%,-19.3%,?
C[N+](C)(C)CC1CCCc2ccccc2C1=O (centres undefined),2.91µM*,?,5.8µM*,2.59µM*,-10.9
Cc1ccc(-c2nnc(Nc3ccc(O)cc3)c3ccccc23)cc1S(=O)(=O)N1CCOCC1,?,.,.,16.4µM*,.
CC(C)CN1CC2(CCN(C(=O)Oc3ccccc3)CC2)C1,7.9%,.,.,3.2%,.
CC(C)[C@H]1C(=O)O[C@@H]2CCN3CC=C(COC(=O)[C@](C)(O)[C@]1(C)O)[C@H]23,?,1.6%,-0.8%,-18.7%,9.4
CC(=O)Nc1cc(-c2ccc(C(=O)NC3CC3)cc2)cn2c(-c3ccc(F)c(Cl)c3)cnc12,?,?,18.4µM*,14.6µM*,-12.4
CC(C)C1C(=O)N2CCCC2[C@]2(O)O[C@@](NC(=O)[C@@H]3C=C4c5cccc6[nH]cc(c56)C[C@H]4N(C)C3)(C(C)C)C(=O)N12 (some centres undefined),9.44µM*,.,.,?,.
Cc1cc(C)cc(N2C(=O)NC(=O)/C(=C\c3cccn3-c3ccccc3)C2=O)c1,?,-21.4%,?,?,-98.5*
Cc1ccc(OC(=O)N(C)C[C@@H]2OCc3cnnn3CCCC(=O)N([C@@H](C)CO)C[C@H]2C)cc1,-2.3%,2.0%,-0.4%,-1.2%,23.2
Brc1ccc2c(c1)CN(CC1CCCCC1)Cc1cnnn1-2,?,-22.5%,-27.8%,?,-18.8
CC(C)[C@H]1C(=O)N2CCC[C@H]2[C@]2(O)O[C@](NC(=O)[C@@H]3C=C4c5cccc6[nH]cc(c56)C[C@H]4N(C)C3)(C(C)C)C(=O)N12,?,-4.0%,-0.4%,5.8µM*,-11.1
CCOC(=O)c1nc2ccccc2c(=O)n1-c1cccc(C)c1,?,-0.1%,-3.9%,?,3.6
CNCC(O)c1ccc(OC(=O)C(C)(C)C)c(OC(=O)C(C)(C)C)c1 (centres undefined),9.03µM*!,-5.5%,-12.8%,?,?
CCCCn1c(O)c(C(C)=NCc2cc(OC)cc(OC)c2)c(=O)[nH]c1=O,?,-10.4%,-27.9%,?,0.0
CS(=O)(=O)N1CCN(C(=N)N[N+](=O)[O-])CC1,?,-4.2%,11.7%,?,18.5
CC(=O)[C@]1(O)CCC2C3CCC4=CC(=O)CC[C@@]4(C)C3CC[C@]21C (some centres undefined),?,.,.,-5.1%,.
COc1ccc(CN2CCN(c3ncnc4sc5c(c34)CCCC5)CC2)cc1F,8.2µM*,.,.,5.17µM*,.
SMILES,TDP1 cell CPT,HT1080-NT tox,HT1080 IDH1KD tx,DT40 TDP1 no CPT,IL1B secr inh
CCCC(=O)Nc1cc(C(=O)N2CCC3(CC2)OCCO3)ccc1S(=O)(=O)c1ccc(C)cc1,?,4.1%,-1.9%,-13.8%,30.4
O=C(O)Cc1cccnc1C(=O)O,1.2%,.,.,-9.1%,.
CC(=O)[C@@]1(O)CC[C@H]2[C@@H]3C[C@H](C)C4=CC(=O)CC[C@]4(C)[C@H]3CC[C@@]21C,?,2.0%,-2.9%,29.1µM*,?
CC(C)CN1CCCC2(CCN(C(=O)Oc3ccccc3)CC2)C1,4.2%,.,.,-13.6%,.
CC(=O)c1c(C)n(Cc2ccccc2)c2ccc(O)cc12,16.4µM*,-12.7%,-2.4%,18.4µM*,-29.5
Cn1nc(-c2ccc(C(=O)Nc3ccc(OC(F)(F)F)cc3)cc2)c2ccccc2c1=O,9.2µM*,.,.,16.4µM*,.
O[C@H]1CCCC[C@H]1N1CCC(c2ccccc2)CC1,-7.7%,.,.,-4.3%,.
Cc1cccc(NC(=O)[C@@H](NC(=O)N2C[C@H]3C[C@@H](C2)c2cccc(=O)n2C3)C(C)C)c1,3.7%,2.6%,4.0%,-9.4%,14.0
CC(C)(C)C(=O)OC1=CN(Cc2ccccc2)S(=O)(=O)c2ccccc21,-22.2%,.,.,?,.
O=C(Nc1cccc(F)c1)N1CC2(CCNCC2)C1,8.2µM*,.,.,8.2µM*,.
O=C(c1ccc2c(c1)N(Cc1c(F)cccc1Cl)C(=O)c1ccccc1S2)N1CCC2(CC1)OCCO2,?,.,.,23.1µM*,.
Cc1ccc(C(=O)Nc2nc3ccccc3n2CCN2CCCC2)cc1,14.6µM*,?,-5.2%,13µM*,-14.2
NC(Cc1nc2ccccc2[nH]1)c1ccc(Cl)cc1 (centres undefined),10.4%,-17.3%,0.3%,-3.3%,.
COc1cc(CN=C(C)c2c(O)n(C3CCCCC3)c(=O)[nH]c2=O)cc(OC)c1,?,-17.1%,?,23.1µM*,-23.0
C[C@@H]1CCCCO[C@H](CN(C)Cc2ccccc2)[C@@H](C)CN([C@H](C)CO)C(=O)c2cc(NC(=O)c3ccccc3)ccc2O1,?,-2.8%,-4.7%,18.4µM*,-17.1
Cc1ccc(C)c(CN2CCC(n3nnc4cc(F)ccc43)CC2)c1,?,-5.8%,-3.7%,?,-23.4
COc1ccc(CN2CCNCC2)cc1,-15.5%,-2.9%,-2.0%,?,37.0
CCN(CC)c1ccc(C=NN2CCCCCC2)cc1,?,-1.7%,6.8%,?,-18.4
CC(C)(C)NC[C@@H](O)COc1cccc2[nH]c(C#N)cc12,23.0%,.,.,-24.3%,.
CCCCn1c(O)c(C(CC)=NCc2cc(OC)cc(OC)c2)c(=O)[nH]c1=O,?,-3.9%,-25.4%,23.1µM*,-9.7
Fc1ccc2c(c1)nnn2C1CCN(Cc2c(Cl)cccc2Cl)CC1,18.4µM*,1.4%,0.3%[9.24 µM],18.4µM*,-2.6
